Results on 60 compounds are retold here after article PMC4336329 (PLoS ONE, 2015).

Out of some 310,000 compounds screened, about 14,000 (4.5%) showed an effect of 50% or more. The effect is printed as a negative number. The full list was thinned out, with strong results kept by preference.
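Note: peak tail current of the secondary pulse compared with the same well before compound.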

In this test the target is human ether-à-go-go-related gene (hERG) potassium channel (human, UniProt Q12809). Description: primary screen, population patch clamp on CHO cells stably expressing hERG; higher = less effect of the substance.
Chain of human ether-à-go-go-related gene (hERG) potassium channel (Q12809 whole entry, looked up): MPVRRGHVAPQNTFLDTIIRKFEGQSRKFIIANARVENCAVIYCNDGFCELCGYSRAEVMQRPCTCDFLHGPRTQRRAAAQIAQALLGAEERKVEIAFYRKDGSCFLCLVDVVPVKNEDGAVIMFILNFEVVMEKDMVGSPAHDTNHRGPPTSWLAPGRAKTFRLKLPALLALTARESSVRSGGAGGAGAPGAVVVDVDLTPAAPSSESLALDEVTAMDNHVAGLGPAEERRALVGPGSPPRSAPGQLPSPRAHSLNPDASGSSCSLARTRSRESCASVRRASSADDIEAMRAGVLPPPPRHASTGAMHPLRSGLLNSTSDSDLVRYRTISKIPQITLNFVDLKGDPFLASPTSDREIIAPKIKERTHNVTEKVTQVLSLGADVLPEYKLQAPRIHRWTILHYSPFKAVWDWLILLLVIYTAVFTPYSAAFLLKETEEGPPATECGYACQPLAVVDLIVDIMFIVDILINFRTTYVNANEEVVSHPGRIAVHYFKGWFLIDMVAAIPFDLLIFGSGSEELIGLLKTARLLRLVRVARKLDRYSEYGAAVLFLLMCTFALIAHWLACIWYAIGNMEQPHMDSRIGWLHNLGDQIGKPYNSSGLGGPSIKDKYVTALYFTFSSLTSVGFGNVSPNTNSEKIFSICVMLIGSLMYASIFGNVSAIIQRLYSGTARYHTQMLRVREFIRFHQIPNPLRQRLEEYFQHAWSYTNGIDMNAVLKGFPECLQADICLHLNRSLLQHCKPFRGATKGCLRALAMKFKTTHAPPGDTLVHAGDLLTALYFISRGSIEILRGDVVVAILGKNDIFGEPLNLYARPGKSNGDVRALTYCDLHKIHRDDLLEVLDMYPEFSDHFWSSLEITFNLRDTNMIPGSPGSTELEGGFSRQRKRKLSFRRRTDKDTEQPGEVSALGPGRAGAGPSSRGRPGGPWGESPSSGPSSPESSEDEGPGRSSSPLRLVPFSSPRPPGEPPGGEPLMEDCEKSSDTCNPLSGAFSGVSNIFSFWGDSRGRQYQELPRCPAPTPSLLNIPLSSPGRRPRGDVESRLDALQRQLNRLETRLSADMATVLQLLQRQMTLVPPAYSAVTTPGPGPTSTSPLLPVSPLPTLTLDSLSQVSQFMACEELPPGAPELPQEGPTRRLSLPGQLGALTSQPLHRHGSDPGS
As for `CSc1ccccc1NC(=O)Cc1ccccc1`, the “hERG current change (%, negative = inhibition) at 10uM” value is listed as 13.8%. Take `Cc1ccc(NC(=S)N(CCN2CCCCC2)Cc2ccco2)cc1C`: the “hERG current change (%, negative = inhibition) at 10uM” value was -80.3%. The same measure for `Clc1ccc(-c2cnc3ccccc3n2)cc1`: 9.07%.

In the case of `c1ccc(CCc2nn3c(C4COc5ccccc5O4)nnc3s2)cc1` (stereo not drawn), the “hERG current change (%, negative = inhibition) at 10uM” value was -1.79%.

For `C[C@H](NC(=O)C1CCN(S(=O)(=O)c2ccccc2)CC1)C(=O)NCc1cccc(C(F)(F)F)c1`, the “hERG current change (%, negative = inhibition) at 10uM” value is listed as -2.33%. On to `CCCCCCCC1=CC2=CC(=O)C(C)(OC(C)=O)C(=O)C2=CN1CCc1ccccc1` (stereo not drawn), for which the “hERG current change (%, negative = inhibition) at 10uM” value is on record as -62.3%. Take `Cc1ccc(CNC(=O)c2csc3c2CCCCC3)cc1`: the “hERG current change (%, negative = inhibition) at 10uM” value stood at 2.19%. For `O=C1CC(c2ccccc2)SC(N(c2ccccc2)c2ccccc2)=N1` (stereo not drawn), the “hERG current change (%, negative = inhibition) at 10uM” value was found to be -0.167%.

Consider `CCOC(=O)N1CCC(N2C(=O)c3ccccc3C2Nc2cc(Cl)c(OC)cc2OC)CC1` (stereo not drawn), for which the “hERG current change (%, negative = inhibition) at 10uM” value is on record as -45.5%. The same measure for `CCC(=O)N1N=C(c2ccc(NS(C)(=O)=O)cc2)CC1c1ccc(C)cc1` (stereo not drawn): -44.7%; for `COc1cccc(CN2CC(C(=O)NCCc3ccc(C)s3)CCC2=O)c1` (stereo not drawn): -26.5%. The same measure for `CC(Oc1ccc(Br)cc1Br)C(=O)NC1CCCC1` (stereo not drawn): 16.2%; for `O=C(c1ccc(Br)o1)N1CCN(CCOc2ccccc2)CC1`: -54.1%; for `CCc1noc(C)c1C(=O)Nc1cc(C(F)(F)F)ccc1-n1cncn1`: -21.3%.

Take `CN1CCC(OC(=O)c2ccc(Cl)cc2Cl)CC1.Cl`: the “hERG current change (%, negative = inhibition) at 10uM” value was -55.9%. In the case of `C=CCn1c(SCc2ccc([N+](=O)[O-])cc2)nnc1C(C)NC(=O)c1ccccc1` (stereo not drawn) it was -54.5%; in that of `N#Cc1ccc(OCC(=O)N2CCN(S(=O)(=O)c3ccc(Cl)s3)CC2)cc1`, -69.5%; in that of `CCC(=O)NNC(=S)NC(=O)c1ccc(C)cc1`, 22.4%. Regarding `N#Cc1cc2sc3nnc(-c4ccncc4)n3c2cc1C#N`, the “hERG current change (%, negative = inhibition) at 10uM” value is listed as -54%. For `O=C(CCN1C(=O)C2C3C=CC(C3)C2C1=O)Nc1ccccc1` (stereo not drawn), the “hERG current change (%, negative = inhibition) at 10uM” value was 21.1%. The same measure for `CCCCOc1ccc(C2C(C(=O)c3cccs3)=C(O)C(=O)N2CCN2CCOCC2)cc1` (stereo not drawn): 21.8%; for `CCOc1ccc(CCNC(=O)COC(=O)/C=C/c2ccco2)cc1OCC`: 12.9%; for `O=C(CN1c2ccccc2S(=O)(=O)c2ccccc21)NCc1ccccc1`: 9.11%. The same measure for `CCCNC(=O)c1ccc2c(c1)S(=O)(=O)c1ccccc1C2=O`: -10.9%; for `COc1ccc(-c2cc(=O)oc3c(C)c(OCC(=O)Nc4cccnc4)ccc23)cc1`: -11.6%. For `COc1ccc(OC)c(CNCCc2ccc(OC)c(OC)c2)c1.O=C(O)C(=O)O`, the “hERG current change (%, negative = inhibition) at 10uM” value is given as 5.38%. The same measure for `CN(Cc1cccs1)C(=O)CCCc1c[nH]c2ccccc12`: -1.49%; for `COCCn1nnnc1C(c1ccccc1OC)N1CCN(C(=O)c2ccco2)CC1` (stereo not drawn): -16.1%; for `O=C(CN1CCCCC1)Nc1c2c(nc3ccccc13)N(c1ccccc1)CC2.O=C(O)C(=O)O`: 3.12%. The same measure for `COc1cc(C(CCN2CCN(c3ccccc3)CC2)c2c(OC)cc(OC)c3c(C)cc(=O)oc23)cc(OC)c1OC` (stereo not drawn): -6.01%; for `COc1ccc(-n2c(C)cc(C)c(C(C)=O)c2=S)cc1`: -2.39%. In the case of `O=C(CSc1nnc(-c2ccccc2F)o1)N1CCNC1=O` it was -32.1%.

On to `Cc1ccc2cc(C#N)c(N3CCN(C)CC3)nc2c1`, for which the “hERG current change (%, negative = inhibition) at 10uM” value is on record as 2.75%. The same measure for `CC1=NNC(=O)C1CCC(=O)N/N=C\c1ccccc1[N+](=O)[O-]` (stereo not drawn): 0.38%. The same measure for `CCOC(=O)C1CCCN(CCC(=O)Nc2ccccc2C)C1.Cl` (stereo not drawn): 12.5%. In the case of `CC(=O)N1CCc2cc(Br)cc(S(=O)(=O)NCCCN3CCC(C)CC3)c21` it was -16.8%; in that of `CCC(=O)N(C)CCc1cc2c(c(OC)c1/C=N/Nc1ccc(C(=O)O)cc1)OCO2`, -1.63%; in that of `Br.COc1cccc(C(=O)CSc2nccn2C)c1`, 24.2%. Take `COc1cccc(NC(=O)COC(=O)c2ccccc2F)c1`: the “hERG current change (%, negative = inhibition) at 10uM” value is listed as 13.8%. In the case of `O=C(COc1ccc(Cl)cc1)NCCCNC(=O)c1ccncc1` it was -36.1%; in that of `COc1ccc(C(NC(=O)C2C3C=CC(C3)C2C(=O)O)c2ccccc2)cc1` (stereo not drawn), -4.58%; in that of `Cc1c(CCO)c(=O)n(-c2ccccc2)n1S(=O)(=O)c1ccc(F)cc1`, 1.37%. The same measure for `CN1CCN(CCCCOc2cccc3ccccc23)CC1.Cl`: -27.4%; for `O=C(c1ccc2nsnc2c1)N1CCN(c2ccc([N+](=O)[O-])cc2)CC1`: -75.5%. In the case of `COc1ccc(CNc2ccc(-c3ccccc3OC)nn2)cc1` it was -13.1%; in that of `COc1ccc(C/C(C)=N/NC(=O)c2ccncc2)cc1`, -7.41%; in that of `Br.C=CCn1c(=N)n(CC(=O)c2ccc(Br)s2)c2ccccc21`, -58.6%. `CC(NC(=O)COC(=O)Cc1ccsc1)C1CC2CCC1C2` (stereo not drawn): the “hERG current change (%, negative = inhibition) at 10uM” value is reported as -12.1%. In the case of `O=C1Nc2ccc([N+](=O)[O-])cc2OC1CCN1CCN(c2ccccc2)CC1` (stereo not drawn), the “hERG current change (%, negative = inhibition) at 10uM” value was -47.4%. Regarding `COCCNC(=S)Nc1ccc2nc(N3CCCC3)cc(C)c2c1`, the “hERG current change (%, negative = inhibition) at 10uM” value was -71.6%.

On to `O=C(O)c1ccn[nH]1`, for which the “hERG current change (%, negative = inhibition) at 10uM” value was -0.906%. The same measure for `COc1ccc(CCNC(=O)CS(=O)Cc2nc(-c3ccccc3F)oc2C)cc1OC` (stereo not drawn): 13%; for `COc1cc(OC)cc(C(=O)Nc2c(C)nn(-c3ccccc3)c2C)c1`: -3.27%.

Regarding `CCC(=NCc1ccccc1)c1c(C(F)(F)F)[nH]n(-c2nc3ccccc3s2)c1=O`, the “hERG current change (%, negative = inhibition) at 10uM” value is given as 12.6%. Consider `CSc1snc(SCC(N)=O)c1C#N`, for which the “hERG current change (%, negative = inhibition) at 10uM” value was 20.6%. `CCOC(=O)n1c(=O)[nH]c2ccc(Br)cc21`: the “hERG current change (%, negative = inhibition) at 10uM” value amounted to 2.18%.

On to `Cc1nc2nc(-c3ccc(Cl)cc3)nn2c(C)c1Cl`, for which the “hERG current change (%, negative = inhibition) at 10uM” value was 8.82%.

Take `COc1ccc(CN(Cc2ccccn2)C(=O)CN2C(=O)C(C)Oc3ccccc32)cc1` (stereo not drawn): the “hERG current change (%, negative = inhibition) at 10uM” value worked out at -3.36%. The same measure for `O=C(Nc1ccccc1F)NC1CCN(Cc2nnnn2Cc2ccc(F)cc2)CC1`: -69.2%; for `O=S(=O)(c1ccc(Oc2ccccc2)cc1)N1CCOCC1`: 0.463%.
